An excerpt weighted towards active compounds, which were near 2% of everything screened.
TDP43 rescue = rescues yeast growth from TDP-43 toxicity | TDP-43 expressing yeast growth rescue, BacTiter-Glo, 24 h | Potency, µM (titrated, usually from 46.1 µM), for the others: top-dose growth rescue (activation), most hits filed as activators | 410,000 tested, 1.8% active | AID 652104; note: potency is the fitted concentration of half-maximal effect; % of control where 0% means no effect; nearly all actives have a fitted effect of over 50% in size
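Yeast expressing TDP-43 (pregrown in raffinose, seeded at OD600=0.02 in galactose medium) exposed to compounds 24 hr at 30 deg C. Growth read by BacTiter-Glo luminescence; rescue of toxicity appears as increased signal.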
aSyn yeast inh = rescues yeast growth from alpha-synuclein toxicity. Yeast expressing alpha-synuclein, growth rescue, BacTiter-Glo, 24 h. Potency, µM (titrated, usually from 46.1 µM), inactives show at the top dose growth rescue (activation), hits mostly activators. 370,000 tested, 0.14% active; note: potency is the fitted concentration of half-maximal effect; % of control where 0% means no effect; nearly all actives have a fitted effect of over 65% in size
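Rescue of yeast growth: cells expressing toxic alpha-synuclein, induced in galactose at OD600 0.02, incubated with compound 24 h at 30 C. ATP luminescence quantified growth; inhibitors of toxicity appear as activators.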
Abeta rescue = A-beta toxicity reversal in yeast | yeast expressing A-beta42, growth rescue, OD600, 48 h; response scale: 0% DMSO, 100% iron-clioquinol control | Potency, µM (series often up to 46.1 µM), usual class: activators | 410,000 tested, 0.063% active | AID 1347071; note: potency is the fitted concentration of half-maximal effect; nearly all actives have a fitted effect of over 55% in size
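Yeast growth medium received pinned compounds, then yeast cells expressing toxic A-beta were added; plates incubated at 30 C for 48 hr. Growth read as absorbance at 600 nm, normalized to DMSO and equimolar FeCl3 plus clioquinol controls.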
mIDH1 inhibitor = inhibitors of human mutant IDH1 R132H; IDH1-R132H enzyme, NADPH consumption, diaphorase/resazurin fluorescence; O75874; AID 602179; Potency, µM (highest dose often 76.6 µM), for inactives: at the highest dose activity change, negative = inhibition, usual class: inhibitors; 390,000 tested, 0.093% active; note: potency is the fitted concentration of half-maximal effect; % is set by controls: 0 for no effect and ±100 for the full control effect; nearly all actives have a fitted effect of over 65% in size
Target sequence (O75874 whole entry R132H, stated change not applied): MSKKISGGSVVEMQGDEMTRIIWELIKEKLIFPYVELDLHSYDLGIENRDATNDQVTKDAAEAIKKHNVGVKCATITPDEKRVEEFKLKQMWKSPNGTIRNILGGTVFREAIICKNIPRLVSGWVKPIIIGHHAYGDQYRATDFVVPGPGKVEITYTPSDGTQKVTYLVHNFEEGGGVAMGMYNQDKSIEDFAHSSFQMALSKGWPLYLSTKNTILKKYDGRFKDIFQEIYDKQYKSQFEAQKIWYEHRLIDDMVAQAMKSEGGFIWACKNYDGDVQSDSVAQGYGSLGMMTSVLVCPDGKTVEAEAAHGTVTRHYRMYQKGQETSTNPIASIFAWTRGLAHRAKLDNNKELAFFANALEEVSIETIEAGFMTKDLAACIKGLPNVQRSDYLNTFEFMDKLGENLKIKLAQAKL
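IDH1-R132H (0.5 ug/mL dispensed) in pH 7.5 Tris buffer was preincubated 30 min with compound, then given a substrate mix of 0.016 mM NADPH and 2 mM alpha-KG for 80 min at room temperature; remaining NADPH was read by diaphorase/resazurin fluorescence.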
FUS suppressor = rescues growth of FUS-expressing yeast | Potency, µM (titrated, usually from 76.6 µM), most hits filed as activators | AID 1347120 | 390,000 tested, 0.24% active | S. cerevisiae FUS-expressing, growth rescue, OD600, 24 h;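 note: potency is the fitted concentration of half-maximal effect; plate controls were DMSO vehicle for no effect and reference control for full effect; nearly all actives have a fitted effect of over 55% in size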
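FUS-expressing yeast, raffinose-pregrown, induced in 2% galactose minimal medium at OD 0.005; compounds in a dilution series, 24hr at 30C. Growth restoration read as absorbance at 600 nm. CP55940 positive control, DMSO negative.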
LDHA block = blocks human lactate dehydrogenase A | P00338 | purified LDHA, NADH/diaphorase-resazurin fluorescence; stronger effect = lower value | activity change, % (values are at about 110 or 230 µM) | 480,000 tested, 0.15% active; in the data active = activity change below about -30%; inconclusive = mostly about -25% to -30%;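 note: plate controls were DMSO wells for no effect and wells without enzyme for full effect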
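Human LDH5 (2 nM) was incubated with 0.06 mM NADH and 0.2 mM pyruvate for 5 min at room temperature in Tris pH 7.4. Remaining NADH was coupled through diaphorase/resazurin, and resorufin fluorescence was read at 0 and 20 min.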
* = called active by the depositor; i = inactive; u = inconclusive; x = not tested or not shown; [ ] = dose if it differs, or a comment. Unless noted, calls come from the whole dose curve; as a rule, active = well fitted curve in the direction sought with a large enough effect; inconclusive = small, poorly fitted or top-dose-only effect, or another doubt; inactive = no such curve, though single readings can be large; an effect the other way counts as inactive or inconclusive.

SMILES	TDP43 rescue	aSyn yeast inh	Abeta rescue	mIDH1 inhibitor	FUS suppressor	LDHA block
O=C(Cc1ccccc1)O/N=C1\CCCc2ccccc21	5.3%	0.8%	i	-2.3%	i	-8.0
COc1cc2c(C#N)c(N3CCc4ccccc4C3)nc(N)c2c(N)n1	12.6µM*	6.4%	i	7.3%	u	21.6
Cc1ccc(C(=O)Nc2nnc(-c3ccco3)o2)cc1Br	x	x	x	x	x	0.4
Cc1nc2ccc(NC(=S)NCc3ccccc3)cc2nc1C	-15.3%[0.397 µM]	1.7%	i	32.8%	i	2.2
CN(C1=C(N2CCOCC2)C(=O)c2ccccc2C1=O)c1ccccc1	11.2µM*	-32.8%	i	0.8%	x	31.2
COc1cccc(-c2ccn[nH]2)c1	x	x	x	x	x	-5.3
COC(=O)C1=C(O)CSC1=Nc1ccc(C)cc1	15.8µM*	9.1%	i	0.6%	x	-3.6
CC(=O)Nc1ccc(NC(=O)c2ccc(NS(=O)(=O)c3cc(C(C)(C)C)cc(C)c3C)cc2)cc1	-1.0%	0.0%	i	-10.6%	i	-2.0
Cc1ccc(C(=O)Oc2oc(-c3ccco3)nc2C=Nc2ccc(Cl)cc2)cc1	6.31µM*	2.3%	i	5.4%	x	0.1
CC(C)(C)c1ccc(-c2oc(NC(=O)CCl)c(C#N)c2-c2ccc(C(C)(C)C)cc2)cc1	x	x	x	x	x	5.4
Cc1ccc(OCCOCCN2CCN(C)CC2)c(C(C)(C)C)c1	-14.4%	7.3%	i	-11.6%	i	-32.2*
COc1cccc(N2CCN(C(=O)CCSCc3ccccc3F)CC2)c1	15.8µM*	2.4%	i	0.4%	i	-0.8
COCCNCCCOc1ccc(C(C)(C)c2ccccc2)cc1	-13.9%	-5.3%	i	3.7%	i	-33.0*
O=C(CSc1nc(=O)n2cc(Cl)ccc2n1)Nc1cccc2ccccc12	7.08µM*	5.5%	i	9.9%	i	-3.4
COc1ccc(S(=O)(=O)N2CCN(Cc3nc4ccc(C)cc4o3)CC2)cc1	17.8µM*	x	i	-9.9%	i	-1.7
C[C@@]12C(=O)Nc3ccc(Cl)cc3C(=O)N1[C@H]1c3ccccc3OC[C@@H]1[C@@H]2c1ccccc1	-46.6%	-1.6%	i	-24.1%	28.2µM*	-0.7
O=C(NC12CC3CC(CC(C3)C1)C2)C1CC=CCC1 (configuration not stated)	x	x	x	x	x	0.7
C=Cc1c(C)n[nH]c1C	x	x	x	x	x	1.9
Cc1ccc(/C=N/Nc2ccc(Cl)c(Cl)c2)c(C)c1	x	x	x	x	x	-17.1
O=C(/C(=N/N=C/c1ccc(O)c(O)c1O)c1ccccc1)c1ccccc1	-92.2%	15.8µM*	i	u	x	34.3
CCOC(=O)CC(NS(=O)(=O)c1ccc2[nH]c3c(c2c1)CCCC3)c1ccccc1Cl (configuration not stated)	20µM*	15.8µM*	i	-13.5%	u	-2.1
S=C1SCCCN1Cc1ccc(Cl)cc1	11.2µM*	2.2%	i	0.4%	i	-5.4
Cc1ccc(N2C(=O)c3ccccc3NC23CCSC3)cc1 (configuration not stated)	x	x	x	x	x	-0.5
Cn1cc(/C=C2/CC(=O)N(c3ccccc3)C2=O)c2ccccc21	x	x	x	x	x	1.4
O=C(NCc1ccccc1CN1CCOCC1)c1cc(-c2ccco2)nc2ccccc12	x	x	x	x	x	12.4
SMILES	TDP43 rescue	aSyn yeast inh	Abeta rescue	mIDH1 inhibitor	FUS suppressor	LDHA block
CCOCC(=O)Nc1c(C(=O)Nc2ccc3c(c2)OCCO3)oc2ccccc12	-13.5%	-19.4%	i	5.5%	i	1.5
Cc1cc(C)c(NC(=O)CNC(=O)COC(=O)Cc2cccs2)c(C)c1	11.2µM*	-1.4%	i	3.0%	i	-2.8
N/C(=N\OC(=O)c1ccc(F)cc1)c1cccc([N+](=O)[O-])c1	12.6µM*	-8.4%	i	0.0%	i	-11.6
CC(C)c1ccc(CN(c2ccc3nnc(C(F)(F)F)n3n2)C2CC2)cc1	x	x	x	x	x	-1.7
Cn1ncc2c(Nc3ccc(Cl)c(Cl)c3)ncnc21	7.08µM*	-14.9%	i	1.3%	i	-15.5
O=C(N[C@@H]1C/C=C\C[C@H](CC(=O)N(CCO)Cc2ccccc2)C(=O)N[C@@H](Cc2ccccc2)COC1=O)OCC1c2ccccc2-c2ccccc21	9.0%	7.1%	i	5.5%	31.6µM*	-1.6
CCc1cc(=O)oc2cc(OC(C)C(=O)Nc3ccccc3F)ccc12 (configuration not stated)	x	x	x	x	x	-13.2
CC(=O)N1CCN(C(C(=O)O)c2cn(CC(=O)O)c3cc(F)ccc23)CC1 (configuration not stated)	x	x	x	x	x	0.5
NNc1cccc(S(=O)(=O)c2cccc(NN)c2)c1	x	x	x	x	x	-2.7
COc1cc2ccccc2cc1C(=O)NC1CCCCC1	17.4%	-11.3%	i	3.1%	i	1.7
Cc1ccn2c(=O)nc(SCC(=O)NCc3ccccc3)nc2c1	19.3%	0.3%	i	3.0%	i	-2.3
CC1CCN(C(=O)C(C)OC(=O)CSc2ccc([N+](=O)[O-])cc2)CC1 (configuration not stated)	35.5µM*	-10.3%	i	-13.6%	i	1.4
CCOC(=O)c1c(C)c(-c2ccccc2)n(CC(=O)NCCN2CCCCC2CC)c1C (configuration not stated)	x	x	x	x	x	-2.4
S=C1NCCc2ccc(Cl)cc2C1c1ccccc1 (configuration not stated)	14.1µM*	u	i	-3.2%	i	-0.1
Cc1cccc(C)c1NC(=O)CSCc1cnn(-c2ccccc2)c1-n1cccc1	25.1µM*	x	i	-5.8%	i	2.3
N#Cc1c(NCc2ccccc2)ccnc1Cl	14.1µM*	14.9%	i	-2.5%	i	-1.6
c1ccc(Sc2nc(N3CCCCC3)nc(N3CCCCC3)n2)nc1	15.8µM*	-0.6%	i	-1.1%	i	3.2
COc1ccc(C)cc1NC(=O)c1nn(-c2ccccc2)cc1OC	15.8µM*	-10.7%	i	6.5%	i	-2.4
Cn1c(NCC2CCCCC2)nc2cc(-c3ccsc3)sc2c1=O	20µM*	11.0%	i	x	i	-9.6
COc1ccc(-n2nnnc2C2CCN(S(=O)(=O)c3ccccc3Cl)CC2)cc1	x	x	x	x	x	2.4
Cc1cccc[n+]1CCCCCCCCCC[n+]1ccccc1C	-10.4%	1.4%	i	1.4%	i	-0.1
COc1cccc2c(=O)c3c(cnn3C)n(C)c12	u	25.1µM*	u	10.5%	i	-5.4

Screening data from PubChem BioAssay.
